Screen size: about 16,000 compounds; about 5,800 (36%) were called active. Inconclusive results (about 23%) are left out. Calls follow the shape of the dose curve; as a rule, active = well fitted curve in the direction sought with a large enough effect; inconclusive = small, poorly fitted or top-dose-only effect, or effect the other way; inactive = no such curve, though single readings can be large or run the other way. This is one part of the list.
% is scaled to controls: 0 for no effect and ±100 for the full control effect.

Cytochrome P450 2C19 (Homo sapiens), sequence (P33261 whole entry, looked up): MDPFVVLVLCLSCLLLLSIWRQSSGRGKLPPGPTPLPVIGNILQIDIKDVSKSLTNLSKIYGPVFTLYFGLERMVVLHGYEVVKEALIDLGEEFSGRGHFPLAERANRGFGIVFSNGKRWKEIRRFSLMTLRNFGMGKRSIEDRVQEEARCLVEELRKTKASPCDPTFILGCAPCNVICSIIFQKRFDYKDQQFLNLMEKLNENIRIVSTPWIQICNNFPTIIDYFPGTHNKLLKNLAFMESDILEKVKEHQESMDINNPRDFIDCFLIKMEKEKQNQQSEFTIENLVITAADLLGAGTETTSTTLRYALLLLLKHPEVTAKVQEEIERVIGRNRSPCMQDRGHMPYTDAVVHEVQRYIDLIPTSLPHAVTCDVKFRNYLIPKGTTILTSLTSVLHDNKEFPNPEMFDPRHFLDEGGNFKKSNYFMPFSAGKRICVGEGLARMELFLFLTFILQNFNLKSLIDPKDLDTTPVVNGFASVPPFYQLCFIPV

The experiment addresses Cytochrome P450 2C19 (Homo sapiens) (UniProt P33261). Kind of experiment: Cytochrome panel assay with activity outcomes. The conditions noted are these: recombinant CYP, pro-luciferin dealkylation, luminescence, p450-cyp2c19; series mostly up to 57.1 µM; activity, negative = inhibition: at the top concentration.
As for `COCCCN1C(=O)C(=O)/C(=C(/O)c2ccc(OC)cc2C)C1c1cccnc1` (configuration not stated), the “activity, negative = inhibition” value was -13.3% (inactive).

As for `N#Cc1cccc(-c2nc(NCc3cccnc3)c3ccccc3n2)c1`, the “activity, negative = inhibition” value is -27.2% (inactive). In the case of `COC(=O)N1CCC[C@@]2(CCN(C(=O)Nc3cccc(F)c3)C2)C1`, the “activity, negative = inhibition” value was -41.5% (inactive).

With `O=C(CSCc1ccccc1)Nc1ccc(S(=O)(=O)N2CCOCC2)cc1`, the AC50 was 17.8 µM (active). Turning to `Cc1ccc(C)c(NC(=O)C2C3CCCC2C3c2ccccc2)c1` (configuration not stated), the “activity, negative = inhibition” value was -1.2% (inactive). `O=C(NCCc1c[nH]c2ccccc12)[C@@H]1C[C@H]1[C@@H](NP(=O)(c1ccccc1)c1ccccc1)c1ccccc1`: the AC50 is 6.31 µM (active). With `O=C1CN=C(Nc2ccc(Cl)cc2)N1c1ccccc1`, the AC50 is 11.2 µM (active). Take `NCCNS(=O)(=O)c1ccc(N)cc1`: the “activity, negative = inhibition” value was -4.78% [at 11.4 µM] (inactive). Still for that read-out and setting: the figure for `C[C@@H]1CC[C@@H]2C(=O)N3[C@@H](CC[C@@H](C)[C@@H]3c3ccc(-c4ccco4)cc3)C(=O)N2[C@H]1c1ccc(-c2ccco2)cc1` is 0.199% [at 11.4 µM] (inactive).

`O[C@H](CN1CCN(c2cccc(Cl)c2)CC1)C(c1ccccc1)c1ccccc1`: the “activity, negative = inhibition” value is -35.5% (inactive). In the case of `N#CCCn1c(=O)c(-c2ccccc2)nc2cnc(Nc3ccccc3)nc21`, the “activity, negative = inhibition” value was -8.35% (inactive).

Turning to `O=[N+]([O-])c1ccc2ncccc2c1CCc1c([N+](=O)[O-])ccc2ncccc12`, the activity, negative = inhibition was 39.5% [at 11.4 µM] (inactive). Take `CCOC(=O)c1c(NC(=O)Cn2nc([N+](=O)[O-])c(Br)c2C)sc2c1CCC(C)C2` (configuration not stated): the AC50 is 8.91 µM (active). As to `O=C1CCN(S(=O)(=O)c2ccccc2)N1`, the AC50 was 17.8 µM (active). On to `Cc1noc(C)c1C(=O)N1CCC2(CCCN(C(=O)Nc3cccc(F)c3)C2)CC1`, for which the “activity, negative = inhibition” value is -29.5% (inactive).

Regarding `COC(=O)C1=C(C)NC(C)=C([N+](=O)[O-])[C@H]1c1ccccc1C(F)(F)F`, the AC50 is 0.158 µM (active). On the same count and under the same terms, the figure for `Cc1ccc(C(=O)NCCNc2ccc(Cl)cc2[N+](=O)[O-])o1` is 7.94 µM (active); for `CCCCSC(=S)N(C)C1CCS(=O)(=O)C1` (configuration not stated) it is 3.98 µM (active). `C=CCOc1c(Br)cc(CNc2ccc(NC(=O)C(C)C)c(OC)c2)cc1OC`: the AC50 was 3.55 µM (active). For `CS(=O)(=O)Nc1cccc(-c2nc(Nc3ccccc3)c3ccccc3n2)c1`, the AC50 is 10 µM (active). As for `NS(=O)(=O)c1ccc(N=Nc2ncccc2O)cc1`, the activity, negative = inhibition is -17% [at 11.4 µM] (inactive). For the compound `N=C1C(c2nc(-c3ccc(F)cc3)cs2)=C(O)CN1CCCN1CCOCC1`, the AC50 is 25.1 µM (active). Consider `CN1CCC2(CC1)CCN(C(=O)c1cc(C(F)(F)F)cc(C(F)(F)F)c1)CC2`, for which the “activity, negative = inhibition” value was -21.7% (inactive). With `CCSc1nnc(NC(=O)C(C(F)(F)F)C(F)(F)F)s1`, the AC50 is 20 µM (active).

Consider `CN=C(NC#N)Nc1ccc(C2=NNC(=O)C[C@@H]2C)cc1`, for which the “activity, negative = inhibition” value is -25.2% (inactive). Consider `CCOC(=O)C1=C(C)N=C2c3ccccc3C(=O)C2C1c1ccc(C)cc1` (configuration not stated), for which the AC50 is 1 µM (active).

Turning to `COc1cccc(C2C3=C(CC(C)(C)CC3=O)OC(N)=C2[N+](=O)[O-])c1` (configuration not stated), the AC50 was 8.91 µM (active).

Usually AC50 stands for the midpoint of the concentration-response curve, whichever way the signal moves.

The values are drawn from PubChem BioAssay AID1851 (National Center for Advancing Translational Sciences (NCATS), 2009).
